Sampled rows, rich in hits. Any-hit rate of the full collection: about 19%.
ASM inhibitor = inhibitors of human secretory acid sphingomyelinase | 0.006% of 340,000 active | AID 504937 | Potency, µM (doses to about 57.5 µM), inactives show at the top dose activity change, negative = inhibition, most hits filed as inhibitors | placental ASM, HMU-PC fluorogenic substrate, 60 min | P17405; further: potency means the concentration at half of the fitted maximal effect
Target sequence (P17405 47-631 limits assumed): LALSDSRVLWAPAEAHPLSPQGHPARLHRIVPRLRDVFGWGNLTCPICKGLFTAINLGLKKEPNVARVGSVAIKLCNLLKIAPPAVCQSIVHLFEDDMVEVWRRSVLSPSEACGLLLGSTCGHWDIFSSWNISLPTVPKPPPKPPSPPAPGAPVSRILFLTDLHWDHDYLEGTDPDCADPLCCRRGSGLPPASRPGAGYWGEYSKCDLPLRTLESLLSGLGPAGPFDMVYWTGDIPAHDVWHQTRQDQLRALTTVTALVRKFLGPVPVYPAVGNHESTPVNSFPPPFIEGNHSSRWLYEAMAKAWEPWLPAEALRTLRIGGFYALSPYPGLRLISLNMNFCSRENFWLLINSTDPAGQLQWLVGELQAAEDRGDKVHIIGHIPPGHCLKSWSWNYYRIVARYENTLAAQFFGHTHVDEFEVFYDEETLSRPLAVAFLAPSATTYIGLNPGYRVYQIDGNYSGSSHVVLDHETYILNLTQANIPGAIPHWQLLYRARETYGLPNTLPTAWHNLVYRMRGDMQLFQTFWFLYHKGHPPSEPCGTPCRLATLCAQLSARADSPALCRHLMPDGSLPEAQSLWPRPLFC
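qHTS format. ASM enzyme prepared from human placenta hydrolyses the fluorogenic substrate HMU-PC0 (9 uM final) over 60 min at 37 °C after a 10 min compound preincubation.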
HepG2 viability = kills HepG2 cells in TGF-b inhibitor counter-screen; 0.76% of 410,000 active; Potency, µM (highest dose often 46.1 µM), inactives show at the top dose activity change, negative = cytotoxicity, most hits filed as cytotoxic; HepG2 CAGA-GFP viability, ATP luminescence, 18 h; AID 588856; further: potency means the concentration at half of the fitted maximal effect
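CellTiter-Glo luminescence gave cytotoxicity after 18 hours at 37 degrees C. The cells were HepG2 CAGA-GFP in 1% FBS DMEM, stimulated with 500 pg/mL TGF-beta after compound addition. %Activity was normalised to no-cell wells (complete cell-killing) and DMSO (no toxicity), and curves were fitted and classified.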
DT40 TDP1 CPT = DT40-hTDP1 cell growth loss with CPT. chicken DT40 Tdp1-/-;hTDP1 cells + 20 nM CPT, ATP luminescence, 48 h. Potency, µM (titrated, usually from 46.2 µM), inactives show top-dose activity change, negative = growth inhibition, most hits filed as inhibitors. 12% of 420,000 active; further: potency means the concentration at half of the fitted maximal effect; on the % scale 0 is the no-effect control and ±100 the full control effect; nearly all actives have a fitted effect of over 55% in size
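Cell growth measured by CellTiter-Glo luminescence after a minimum 48 h, 37 C compound exposure with 20 nM CPT in Tdp1-knockout DT40 cells stably expressing hTDP1, seeded 400/well; qHTS titration format.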
IL-1B inflam inh = inflammasome signaling inhibition, IL-1 beta readout | 4.7% of 360,000 active | THP-1 LPS/ATP IL-1B secretion, AlphaLISA, 16 h; hits give low values | activity change, % at 57.5 µM; in the data active means activity change below about -50%; inconclusive means mostly about -30% to -49%; further: on the % scale 0 is the no-effect control and ±100 the full control effect
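THP-1 cells pretreated 1 hr with compounds (up to 57.5 uM final), then stimulated with LPS (250 ng/mL final) plus ATP (1.25 mM final); secreted IL-1B measured by AlphaLISA after 16 hr, decreased signal indicating inhibition.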
DT40 TDP1 no CPT = qHTS for Inhibitors of human tyrosyl-DNA phosphodiesterase 1 (TDP1): qHTS in cells in absence of CPT; DT40 Tdp1-/- hTDP1 cells, no CPT, ATP luminescence, 48 h; Potency, µM (top dose mostly 46.2 µM), for inactives: at the top dose activity change, negative = growth inhibition, actives largely listed as inhibitors; 15% of 420,000 active; further: potency means the concentration at half of the fitted maximal effect; on the % scale 0 is the no-effect control and ±100 the full control effect; nearly all actives have a fitted effect of over 55% in size
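Seeded 400 DT40-hTDP1 cells/well (vehicle DMSO, no 20 nM CPT); pinned compounds; ≥48 hr at 37 °C; CellTiter-Glo luminescence as viability measure.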
TGFb inhibitor = blocks TGF-b signaling. HepG2 CAGA-GFP TGF-b/SMAD3 reporter, GFP fluorescence, 18 h; TGF-beta stimulated, 500 pg/mL final. Potency, µM (series often up to 46.1 µM), inactives show at the top dose activity, negative = inhibition, actives largely listed as inhibitors. 1.2% of 410,000 active. AID 588855; further: potency means the concentration at half of the fitted maximal effect; on the % scale 0 is the no-effect control and ±100 the full control effect; nearly all actives have a fitted effect of over 65% in size
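HEPG2 CAGA-GFP cells (1000/well, DMEM with 1% FBS) were pre-incubated 2 h at 37 degrees C, given compound by pin tool, then stimulated with TGF-beta at 500 pg/mL final for 18 h before per-cell GFP fluorescence imaging.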
The depositor's hits bear a star. Unless noted, the call rests on the fitted dose curve; in most records, active means well fitted curve in the direction sought with a large enough effect; inconclusive means small, poorly fitted or top-dose-only effect, or another doubt; inactive means no such curve, though single readings can be large; an effect the other way counts as inactive or inconclusive.

For Oc1c(Cl)cc(Cl)cc1/C=N/c1nccs1 the results were ASM inhibitor 4%, HepG2 viability -8%, DT40 TDP1 CPT 26µM*, IL-1B inflam inh -13, DT40 TDP1 no CPT inconclusive and TGFb inhibitor -27%.
Screening CCS(=O)(=O)N1CC(=O)N(c2ccccc2C)C(C)(C(=O)NC2CCCCC2)C1 (stereo not drawn) returned HepG2 viability 0%, DT40 TDP1 CPT -2%, DT40 TDP1 no CPT 0% and TGFb inhibitor 0%.
Screening Cc1cccc(NC(=O)c2nc[nH]c2C(=O)NC2CCN(C(=O)OC(C)(C)C)CC2)c1 returned ASM inhibitor -2%, HepG2 viability -2%, DT40 TDP1 CPT 4%, IL-1B inflam inh 7, DT40 TDP1 no CPT 8% and TGFb inhibitor -16%.
For COc1c(C)cc(S(=O)(=O)Nc2cccc(-c3ccc(N4CCOCC4)nn3)c2)c(C)c1C the results were HepG2 viability -27%, DT40 TDP1 CPT 23µM*, DT40 TDP1 no CPT inconclusive and TGFb inhibitor -33%.
`Cn1c(=O)c2c(nc(SCC(=O)N3CCc4ccccc4C3)n2C)n(C)c1=O` gave ASM inhibitor -1%, HepG2 viability 2%, DT40 TDP1 CPT -1%, IL-1B inflam inh -1, DT40 TDP1 no CPT -7% and TGFb inhibitor -3%.
For CCOC(=O)Cc1c(C)nc2c(-c3cccc(Br)c3)c[nH]n2c1=O the results were ASM inhibitor 4%, HepG2 viability -22%, DT40 TDP1 CPT 9.2µM*, IL-1B inflam inh 36, DT40 TDP1 no CPT 4.1µM* and TGFb inhibitor -28%.
For O=C(NCc1ccccc1)C(c1cc2ccccc2o1)n1c(=O)c(-c2ccco2)nc2ccccc21 (stereo not drawn) the results were DT40 TDP1 CPT inconclusive, IL-1B inflam inh 4 and DT40 TDP1 no CPT inconclusive.
For C/C=C/C1=CC(=O)C[C@H](c2ccc(OC)c(OC)c2)C1 the results were ASM inhibitor 4%, HepG2 viability -2%, DT40 TDP1 CPT inconclusive, IL-1B inflam inh -97*, DT40 TDP1 no CPT inconclusive and TGFb inhibitor 12%.
COc1ccc(C(=O)c2cn(Cc3cccc(C)c3)c3cc4c(cc3c2=O)OCCO4)cc1OC was read as HepG2 viability -22%, DT40 TDP1 CPT inconclusive, DT40 TDP1 no CPT 21µM* and TGFb inhibitor inconclusive.
`COc1ccc(/C=N/Nc2cc(N3CCCC3)nc(N3CCCC3)n2)cc1` gave ASM inhibitor inconclusive, HepG2 viability -70%, DT40 TDP1 CPT 21µM*, IL-1B inflam inh -91*, DT40 TDP1 no CPT 21µM* and TGFb inhibitor inconclusive.
O=C(CN1CCN(S(=O)(=O)c2ccc(F)cc2)CC1)N1CCOCC1 was read as ASM inhibitor 2%, HepG2 viability 6%, DT40 TDP1 CPT -6%, IL-1B inflam inh inactive, DT40 TDP1 no CPT 1% and TGFb inhibitor 17%.
Cc1cccc(CC(C)NC(=O)c2cc(COc3ccc(C)c(C)c3)on2)n1 (stereo not drawn) was read as ASM inhibitor -3%, HepG2 viability -30%, DT40 TDP1 CPT 21µM*, IL-1B inflam inh inconclusive, DT40 TDP1 no CPT 21µM* and TGFb inhibitor inconclusive.
For Cc1nn(C)c(C)c1CNC(=O)Nc1cccc(Cl)c1C the results were ASM inhibitor -2%, HepG2 viability -16%, DT40 TDP1 CPT -2%, IL-1B inflam inh 21, DT40 TDP1 no CPT -20% and TGFb inhibitor 5%.
`CC1(c2nnnn2-c2ccc3c(c2)OCCO3)CCC(=O)N1C1CC1` (stereo not drawn) gave DT40 TDP1 CPT 9%, IL-1B inflam inh 28 and DT40 TDP1 no CPT -16%.
For CC1CCCCC1NC(=O)CSc1ccc([N+](=O)[O-])cc1 (stereo not drawn) the results were ASM inhibitor -1%, HepG2 viability -3%, DT40 TDP1 CPT -6%, IL-1B inflam inh 0, DT40 TDP1 no CPT -11% and TGFb inhibitor -12%.
For O=C(N/N=C/c1cc2c(cc1Cl)OCO2)c1ccc2c(c1)OCCO2 the results were ASM inhibitor -2%, HepG2 viability -2%, DT40 TDP1 CPT -5%, IL-1B inflam inh -58*, DT40 TDP1 no CPT inconclusive and TGFb inhibitor -2%.
For COc1ccccc1NC(=O)N(CCN1CCOCC1)Cc1cc2cc(C)cc(C)c2[nH]c1=O the results were ASM inhibitor 1%, HepG2 viability 19%, DT40 TDP1 CPT 1%, IL-1B inflam inh -28, DT40 TDP1 no CPT -29% and TGFb inhibitor -1%.
Screening CC(C)c1nc(C(=O)N2CCCC(N3CCN(c4cccc(Cl)c4)CC3)C2)cs1 (stereo not drawn) returned ASM inhibitor 3%, HepG2 viability 0%, DT40 TDP1 CPT inconclusive, IL-1B inflam inh inactive, DT40 TDP1 no CPT inconclusive and TGFb inhibitor -9%.
For CC(C)C(=O)Nc1cccc(NC(=S)NC(=O)c2ccc(Cl)cc2)c1 the results were ASM inhibitor -7%, HepG2 viability -16%, DT40 TDP1 CPT inconclusive, IL-1B inflam inh -8, DT40 TDP1 no CPT 16µM* and TGFb inhibitor -14%.
Screening Cc1cc(C)nc(N2CCCC(C(=O)Nc3ccc4nc(C)c(C)nc4c3)C2)n1 (stereo not drawn) returned ASM inhibitor -7%, HepG2 viability -7%, DT40 TDP1 CPT inconclusive, IL-1B inflam inh -4, DT40 TDP1 no CPT 13µM* and TGFb inhibitor 1%.
For O=C(COc1cccc2cccnc12)N/N=C/c1ccc(O)cc1 the results were ASM inhibitor -2%, HepG2 viability 21%, DT40 TDP1 CPT inconclusive, IL-1B inflam inh -20, DT40 TDP1 no CPT -29% and TGFb inhibitor 3%.
Screening COc1ccc(CCN2C(=O)c3cccnc3C2=O)cc1OC returned ASM inhibitor 5%, HepG2 viability -73%, DT40 TDP1 CPT 0%, IL-1B inflam inh -2, DT40 TDP1 no CPT 6% and TGFb inhibitor 0%.
For Cc1ccc(NC(=O)CSc2nnc(/N=C/N(C)C)s2)cc1 the results were ASM inhibitor -3%, HepG2 viability 8%, DT40 TDP1 CPT -14%, IL-1B inflam inh -6, DT40 TDP1 no CPT -7% and TGFb inhibitor 3%.
Screening O=C(NC1CCCCC1)c1ccc(-c2ccccc2[N+](=O)[O-])o1 returned ASM inhibitor 0%, HepG2 viability -21%, DT40 TDP1 CPT -17%, IL-1B inflam inh 6, DT40 TDP1 no CPT -27% and TGFb inhibitor inconclusive.
For Cc1cccc(C)c1NC(=O)CCCCCC1NC(=O)NC1C (stereo not drawn) the results were ASM inhibitor -2%, HepG2 viability 24%, DT40 TDP1 CPT 2%, IL-1B inflam inh -55*, DT40 TDP1 no CPT 22% and TGFb inhibitor -3%.

Assay outcomes (PubChem)
